Results on 5 compounds are retold here after PubChem BioAssay (NCI).

Compounds without any hit were thinned out: in the full panel of roughly 79,000, 15% have a hit. A number with no mark means an inactive call. Calls of active or inactive are those of the source. No stated cut-off is given here; in the data, active means growth inhibition above about 70%; inactive means the rest.

A short description of experiment [1]: NCI Yeast Anticancer Drug Screen. Data for the rad50 strain (AID 155).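 Further: 0% = growth of vehicle-only cultures of the same strain.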 The note with it: S. cerevisiae rad50 strain growth inhibition, hits give high values. An outline of the steps:
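Compounds were tested on a yeast strain with an engineered DNA damage repair alteration; the reported value is growth inhibition normalised to vehicle treatment.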

Experiment [2] is described as follows: NCI Yeast Anticancer Drug Screen. Data for the mec2-1 strain (AID 157). The conditions noted are these: S. cerevisiae mec2-1 strain, hits give high values. In outline: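 Cells of the genetically defined mec2-1 yeast strain are incubated with test compound. Inhibition of growth is calculated against vehicle-treated controls.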
Experiment [3] in a line: NCI Yeast Anticancer Drug Screen. Data for the sgs1 mgt1 strain (AID 161).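 Further: 0% = growth of cultures given vehicle only.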 The conditions noted are these: S. cerevisiae sgs1 mgt1 strain, hits give high values. In outline: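 Inhibition of yeast growth, normalised to vehicle-treated controls, is reported for a strain bearing genetic alterations in DNA damage repair.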
Experiment [4] is described as follows: NCI Yeast Anticancer Drug Screen. Data for the cln2 rad14 strain (AID 165).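 Further: 0% = growth equal to vehicle treated cultures.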 The conditions noted are these: S. cerevisiae cln2 rad14 strain, hits give high values. An outline of the steps:
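The screen exposed genetically defined yeast (cln2 rad14) to test compounds and scored growth inhibition relative to vehicle-treated controls.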

The nature of experiment [5]: NCI Yeast Anticancer Drug Screen. Data for the bub3 strain (AID 167). The conditions noted are these: S. cerevisiae bub3 mutant strain, hits give high values. In outline:
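Growth of a checkpoint-deficient yeast mutant is measured after compound exposure. Values represent inhibition relative to vehicle.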

The nature of experiment [6]: NCI Yeast Anticancer Drug Screen. Data for the mlh1 rad18 strain (AID 175). The note with it: S. cerevisiae mlh1 rad18 strain growth inhibition, hits give high values. In outline:
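Compound-treated yeast growth, normalised to vehicle controls. Strain bears defined DNA repair mutations.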

[7] abbreviates: at 5.0 µM (retest, dose inferred, filed as 0.5).
The mark [8] stands for this setting: at 50.0 µM (retest, dose inferred, filed as 5.0).

Consider `COC(=O)/C=C1/OC(c2ccccc2)=C(C)C1=O`, for which the growth inhibition was 6% in experiment [1] (setting [7]); 6% in experiment [1] (setting [8]); 30.7% in experiment [1] (at 50.0 µM); 18% in experiment [2] (setting [7]); 18% in experiment [2] (setting [8]); 30.7% in experiment [2] (at 50.0 µM). Moreover, the growth inhibition was 14% in experiment [3] (setting [7]); 14% in experiment [3] (setting [8]); 48.9% in experiment [3] (at 50.0 µM); -6% in experiment [4] (setting [7]); -6% in experiment [4] (setting [8]); -7.85% in experiment [4] (at 50.0 µM). In addition, the growth inhibition in experiment [5] (setting [7]) was 0%; in experiment [5] (setting [8]) it was 0%; in experiment [5] (at 50.0 µM), 5.8%; in experiment [6] (setting [7]), 8%; in experiment [6] (setting [8]), 8%; in experiment [6] (at 50.0 µM), 42.6%.
For the compound `C1=C(c2ccccc2)C(=Nc2ccccc2)SC1=Nc1ccccc1`, the growth inhibition was 52% in experiment [1] (setting [7]); 100% (active) in experiment [1] (setting [8]); 99% (active) in experiment [1] (at 50.0 µM); 46% in experiment [2] (setting [7]); 100% (active) in experiment [2] (setting [8]); 99.5% (active) in experiment [2] (at 50.0 µM). Further, the growth inhibition in experiment [3] (setting [7]) was 32%; in experiment [3] (setting [8]) it was 99% (active); in experiment [3] (at 50.0 µM) it was 99.5% (active); in experiment [4] (setting [7]), 33%; in experiment [4] (setting [8]), 99% (active); in experiment [4] (at 50.0 µM), 99.3% (active). The growth inhibition in experiment [5] (setting [7]) was 53%; in experiment [5] (setting [8]), 99% (active); in experiment [5] (at 50.0 µM), 99% (active); in experiment [6] (setting [7]), 38%; in experiment [6] (setting [8]), 99% (active); in experiment [6] (at 50.0 µM), 99.5% (active).
As to `CCCCCCCCCCCCCCC[C@@H](O)C[N+](C)(C)CCO`, the growth inhibition in experiment [1] (setting [7]) was 28%; in experiment [1] (setting [8]), 98% (active); in experiment [1] (at 50.0 µM), 90.5% (active); in experiment [2] (setting [7]), 91% (active); in experiment [2] (setting [8]), 99% (active); in experiment [2] (at 50.0 µM) it was 92.8% (active). The growth inhibition in experiment [3] (setting [7]) was 50%; in experiment [3] (setting [8]), 98% (active); in experiment [3] (at 50.0 µM) it was 90% (active); in experiment [4] (setting [7]) it was 42%; in experiment [4] (setting [8]), 98% (active); in experiment [4] (at 50.0 µM) it was 88.5% (active). The growth inhibition in experiment [5] (setting [7]) was 69%; in experiment [5] (setting [8]) it was 98% (active); in experiment [5] (at 50.0 µM), 87.1% (active); in experiment [6] (setting [7]), 57%; in experiment [6] (setting [8]), 98% (active); in experiment [6] (at 50.0 µM), 92.3% (active).
As to `Nc1nc(-c2cccnc2)nc(N)c1N=O`, the growth inhibition in experiment [1] (setting [7]) was 7%; in experiment [1] (setting [8]), 82% (active); in experiment [1] (at 50.0 µM) it was 61.4%; in experiment [2] (setting [7]) it was 15%; in experiment [2] (setting [8]), 79% (active); in experiment [2] (at 50.0 µM), 79.2% (active). In addition, the growth inhibition in experiment [3] (setting [7]) is 15%; in experiment [3] (setting [8]), 88% (active); in experiment [3] (at 50.0 µM), 70.6% (active); in experiment [4] (setting [7]), 1%; in experiment [4] (setting [8]), 90% (active); in experiment [4] (at 50.0 µM) it was 66.5%. Besides, the growth inhibition in experiment [5] (setting [7]) is 36%; in experiment [5] (setting [8]), 92% (active); in experiment [5] (at 50.0 µM), 91.1% (active); in experiment [6] (setting [7]), 25%; in experiment [6] (setting [8]), 94% (active); in experiment [6] (at 50.0 µM) it was 79.1% (active).
Consider `CC(=O)Oc1ccccc1C(=O)/C=C/c1ccccc1`, for which the growth inhibition in experiment [1] (setting [7]) is 3%; in experiment [1] (setting [8]) it was 82% (active); in experiment [1] (at 50.0 µM), -11.2%; in experiment [2] (setting [7]), 7%; in experiment [2] (setting [8]), 89% (active); in experiment [2] (at 50.0 µM), 17.4%. The growth inhibition was 4% in experiment [3] (setting [7]); 93% (active) in experiment [3] (setting [8]); 11.6% in experiment [3] (at 50.0 µM); 0% in experiment [4] (setting [7]); 40% in experiment [4] (setting [8]); -17.3% in experiment [4] (at 50.0 µM). Besides, the growth inhibition was -1% in experiment [5] (setting [7]); 90% (active) in experiment [5] (setting [8]); 61% in experiment [5] (at 50.0 µM); -1% in experiment [6] (setting [7]); 98% (active) in experiment [6] (setting [8]); 9.75% in experiment [6] (at 50.0 µM).
